This note sets out measurements from PubChem BioAssay (Tox21).

Inconclusive results are not listed. Unmarked numbers belong to inactive results. Active and inactive are the calls of the source. Calls come from the whole dose curve.
% is set by controls: 0 for no effect and ±100 for the full control effect; potency is the fitted concentration of half-maximal effect.

Sequence of Thyrotropin receptor (Homo sapiens) (P16473 whole entry, looked up): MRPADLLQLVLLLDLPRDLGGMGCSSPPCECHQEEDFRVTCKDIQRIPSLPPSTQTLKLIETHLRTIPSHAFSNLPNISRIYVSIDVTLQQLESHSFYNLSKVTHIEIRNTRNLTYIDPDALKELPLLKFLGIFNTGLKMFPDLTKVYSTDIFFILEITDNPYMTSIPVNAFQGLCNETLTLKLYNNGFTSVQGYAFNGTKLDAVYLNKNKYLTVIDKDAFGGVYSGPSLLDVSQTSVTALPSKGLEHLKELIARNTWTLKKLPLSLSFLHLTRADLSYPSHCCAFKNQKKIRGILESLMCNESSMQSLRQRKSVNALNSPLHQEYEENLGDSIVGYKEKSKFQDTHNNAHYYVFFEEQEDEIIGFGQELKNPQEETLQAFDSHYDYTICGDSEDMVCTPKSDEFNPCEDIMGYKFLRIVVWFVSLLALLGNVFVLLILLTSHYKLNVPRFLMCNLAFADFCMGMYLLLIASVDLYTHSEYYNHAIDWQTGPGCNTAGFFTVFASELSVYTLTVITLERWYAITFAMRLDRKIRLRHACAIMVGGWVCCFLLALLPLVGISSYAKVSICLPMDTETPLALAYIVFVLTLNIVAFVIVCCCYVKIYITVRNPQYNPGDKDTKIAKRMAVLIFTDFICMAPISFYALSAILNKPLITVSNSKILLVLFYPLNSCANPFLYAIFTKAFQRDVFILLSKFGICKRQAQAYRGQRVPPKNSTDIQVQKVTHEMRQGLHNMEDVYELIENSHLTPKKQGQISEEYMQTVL

In the experiment the target is Thyrotropin receptor (Homo sapiens) (UniProt P16473). Briefly: qHTS assay to identify small molecule agonists of the thyroid stimulating hormone receptor (TSHR) signaling pathway (AID 1224843). Note: nearly all actives have a fitted effect of over 45% in size. The settings on record: TSHR-HEK293 cells, cAMP HTRF, agonist mode, 30 min; series mostly up to 92.4 µM; activation: at the top concentration. The source says:
National Center for Advancing Translational Sciences [NCATS]
NIH Chemical Genomics Center [NCGC]
U.S. Environmental Protection Agency [EPA]
National Institutes of Environmental Health Sciences [NIEHS]
National Toxicology Program [NTP]
U.S. Food and Drug Administration [FDA]
TSHR is the receptor for thyrotropin (thyroid stimulating hormone or TSH), a member of the glycoprotein hormone family. TSH is released by the anterior pituitary gland and is the main regulator of thyroid gland growth and development. Upon binding circulating thyrotropin, a G-protein signal cascade activates adenylyl cyclase and […] cAMP concentration is increased. cAMP is a key second messenger involved extensively in cellular signal transduction pathways associated with the majority of G-protein coupled receptors (GPCRs). The activation of these GPCRs by neurotransmitters, lipids, nucleotides, peptides and hormones results in the activation or the inhibition of plasma membrane-bound adenylate cyclase through heterotrimeric G-proteins. A cell-based TSHR assay was used to screen the Tox21 10K library for compounds that can modulate TSHR in agonist mode.
Tox21 Assay Protocol Summary:
TSHR-Hek293 cells were dispensed at 800 cells/4uL/well in 1536-well white plates using a Multidrop dispenser. […] The plates were incubated at room temperature for 30 min. 2.5 ul/well of cAMP-d2 and 2.5ul/well of anti-cAMP-cryptate was added respectively into the assay plates using a Flying Reagent Dispenser. After 1 hr incubation at room temperature, the fluorescence intensity in the plates was measured using an Envision plate reader. Each test compound was measured at 15 concentrations and in triplicates.
In general terms: Quantitative high-throughput screening tests each substance at several concentrations.
For the compound `CCN(CC)C(=O)N1CCN(C)CC1`, the “activation” value is 3.39% [at 42.5 µM].

In the case of `O=C(c1ccccc1)c1ccc(O)cc1`, the “activation” value is -5.58%.

As to `CSSc1ccoc1C`, the “activation” value is 1.35%.

With `CCCCOCCOC(=O)c1cccnc1`, the “activation” value is -3.42% [at 42.5 µM].

As for `O=C1NC(=O)c2cccc3cccc1c23`, the “activation” value was 4.68%.

Turning to `C=C(C)c1ccccc1`, the “activation” value is 4.8%.

Regarding `CCN(CC)CC(=O)Nc1c(C)cccc1C(=O)OC`, the “activation” value was 3.13% [at 42.5 µM].

Turning to `CC/C=C\C/C=C\C/C=C\CCCCCCCC(=O)OCC`, the “activation” value was 8.94%.

`Cc1ccc(Cl)cc1N`: the “activation” value was -1.76%.

Regarding `Cc1ccc2c(c1)CCCN2`, the “activation” value was -19.8%.

Consider `O[C@@H](CNC[C@H](O)[C@H]1CCc2cc(F)ccc2O1)[C@@H]1CCc2cc(F)ccc2O1`, for which the “activation” value was 20.7% [at 42.5 µM].

Take `CC(=O)C(=O)CC(C)C`: the “activation” value was 2.34%.

With `Cc1cc(CCC(=O)OCCOCCOCCOC(=O)CCc2cc(C)c(O)c(C(C)(C)C)c2)cc(C(C)(C)C)c1O`, the Potency was 15 µM (active).

Take `CCCc1nc2c(C)cc(-c3nc4ccccc4n3C)cc2n1Cc1ccc(-c2ccccc2C(=O)O)cc1`: the “activation” value was 0.753% [at 42.5 µM].

Regarding `Cc1cn([C@H]2C[C@H](F)[C@@H](CO)O2)c(=O)[nH]c1=O`, the “activation” value is -2.38% [at 42.5 µM].

`Cc1ccc(S(=O)(=O)NC(=O)NC2CCCCC2)cc1`: the “activation” value is 0.817% [at 42.5 µM].

As for `Cc1ccc2c(c1[N+](=O)[O-])C(=O)c1ccccc1C2=O`, the “activation” value is 0.619% [at 42.5 µM].

As to `C=CC(=O)NC(C)C`, the “activation” value was -23.7%.

Regarding `[Cl][Nd]([Cl])[Cl]`, the “activation” value was 0.493%.

For the compound `O=C(O)c1cccc(C[C@@H]2COc3ccc(OCc4nc5cc(F)ccc5s4)cc3[C@@H]2O)c1`, the “activation” value is 8.57%.

For the compound `COc1ccc(C)cc1`, the “activation” value is -2.79%.

Take `O=NN(CCCl)C(=O)NCCCl`: the “activation” value is 0.463% [at 42.5 µM].

`O=C(O)CCC(=O)c1ccc(-c2ccccc2)cc1`: the “activation” value was -4.97% [at 42.5 µM].

For `COc1cc(NS(=O)(=O)c2ccc(N)cc2)nc(C)n1`, the “activation” value is -2.99% [at 42.5 µM].

For `CCCCCCCCCCCCCCCC(=O)OCC`, the “activation” value is 3.08%.

As for `CC1C(C)(C)C2=C(C(=O)CCC2)C1(C)C` (stereo not given), the “activation” value is -2.35%.

Regarding `CCC(CO)(CO)CO`, the “activation” value was -5.74%.

Take `CC(C)(O)c1coc(S(=O)(=O)NC(=O)Nc2c3c(cc4c2CCC4)CCC3)c1`: the “activation” value is 2.03%.

As for `CCCCCCC(O)CCOC(C)=O` (stereo not given), the “activation” value was -3.73% [at 240 µM].

For the compound `O=C1CC[C@@H](C(=O)O)N1`, the “activation” value was 3.56% [at 42.5 µM].

`CCCCCCCCCCCCCCN(C)C`: the activation is 2.75% [at 19 µM].

Take `CCC(CO)(CO)[N+](=O)[O-]`: the “activation” value is 0.141%.

For the compound `Nc1nc(-c2ccc([N+](=O)[O-])cc2)cs1`, the “activation” value is -0.0313%.

For `CCSC(=O)N(CC)CC`, the “activation” value was 0.786%.

For `C=C(C)C(=O)OCCC(F)(F)C(F)(F)C(F)(F)C(F)(F)C(F)(F)C(F)(F)F`, the “activation” value was -4.41%.

As to `O=C(O)CCS`, the “activation” value was 5.32%.

On to `O=C(/C=C/c1ccc([N+](=O)[O-])cc1)c1ccccc1`, for which the “activation” value is 1.8%.

With `COC(CC(C)CCCC(C)(C)O)OC` (stereo not given), the “activation” value was -7.32%.

Consider `CC(=O)NNC(C)=O`, for which the “activation” value is -0.452%.

With `O=C(CCS)OCC(COC(=O)CCS)(COC(=O)CCS)COC(=O)CCS`, the “activation” value was -7.75%.
